Experimental data published in PubChem BioAssay AID1852 (Sanford-Burnham Center for Chemical Genomics, 2009).
The campaign covered roughly 2,500 compounds. About 1,100 (44%) were called active. So high a share suggests a set chosen from earlier hits. The list shows a part of the results. Values without a mark were called inactive.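 Rule for the calls: active = inhibition above 50% at 4 µM in the single-point screen; inactive = inhibition of 50% or less.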

assay: TNF-a-driven NF-kB reporter inhibitors, primary screen, selectivity assay for NOD1/NOD2 signaling inhibitor project, cell-based, HEK293T NF-kB-Luc, luminescence (AID 1852); conditions: TNF-a induced, 14 h, at 4 µM, active compounds read high

SMILES	inhibition
CCC(=O)NC(/C=C/c1ccccc1)c1cc([N+](=O)[O-])c2cccnc2c1O (configuration not stated)	81.6% (active)
CCOC(=O)C1=C(C)N=c2s/c(=C/c3cccc([N+](=O)[O-])c3O)c(=O)n2C1c1ccccc1 (configuration not stated)	74.5% (active)
Cc1ccc(O)c(C(=O)c2cnc3c(c2)COc2ccc(C)cc2-3)c1	22%
CC[C@@]1(O)C(=O)OCc2c1cc1n(c2=O)Cc2cc3c(N)cccc3nc2-1	88.3% (active)
CCCCc1cc(=O)oc2cc(OCC(=O)Nc3cccnc3)c(Cl)cc12	85.3% (active)
Cc1cc(F)ccc1S(=O)(=O)Nc1ccccc1C(=O)Nc1ccccc1-c1nc2ccccc2[nH]1	1.4%
O=[N+]([O-])c1cc(Cl)cc(/C=N/NC(=S)Nc2cc(S(=O)(=O)N3CCOCC3)ccc2Cl)c1O	49.1%
COc1cc(/C=C2/CCC/C(=C\c3cc(O)c(OC)c(Cl)c3)C2=O)cc(Cl)c1O	108% (active)
O=C(Nc1cccc(Br)c1)c1ccc(Cl)c(S(=O)(=O)N2CCOCC2)c1	45.4%
Cc1ccccc1C(=O)N1CCN(c2ccccn2)CC1	48.2%
Cn1c(N2CCN(c3ccccn3)CC2)nc2c1c(=O)n(Cc1ccc(Cl)cc1)c(=O)n2C	17.7%
Cc1ccc(N=Nc2ccc(O)c3ncccc23)cc1	96.9% (active)
C/C(=N\NC(=O)c1ccc(Br)cc1)C1C(=O)c2ccccc2C1=O	-12.6%
C/C(=N\NC(=O)c1ccc(CN2CCc3ccccc3C2)cc1)c1ccccc1O	77.8% (active)
CCCCCCCCCCn1c2c(c(=N)c3c1CCC3)CCC2	78.4% (active)
Cc1nc(CN(C)C(=O)c2cc(COc3ccc4ncccc4c3)on2)cs1	27.2%
Cc1ccc(NC(=O)COc2ccc(/C=C3/SC(=Nc4ccccc4)N(Cc4cccnc4)C3=O)cc2)cc1	14.5%
Cc1csc2c(N3CCN(C(=S)Nc4ccc(C(F)(F)F)cc4)CC3)ncnc12	78.5% (active)
O=c1c(Cl)c(Cl)cnn1Cc1ccc(F)cc1	33.4%

SMILES	inhibition
CCOc1ccc(-n2c(C)c(C(C)=O)c3cc(O)ccc32)cc1	40.7%
Cn1ncc([N+](=O)[O-])c1C(=O)Nc1cccc(Cl)c1	92.6% (active)
Cc1cccc(Nc2ncnc3onc(-c4cccc(Cl)c4)c23)c1C	15.5%
COc1ccc(CN(CCC(c2ccccc2)c2ccc(OC(C)C)cc2)C(=O)CCl)cc1OC (configuration not stated)	-5.8%
CC(C)(C)c1ccc(C(=O)N2CCCCCC2=O)cc1	69.6% (active)
Cc1ccc(-c2c3c(nc4sc(C(N)=O)c(N)c24)CCC3)cc1	82.9% (active)
Cc1ccc(C(=O)OCn2ncc(Cl)c(Cl)c2=O)cc1	88.1% (active)
O=C(Nc1nc2ccccc2n1CCOc1ccc(Cl)cc1)c1ccco1	102% (active)
COc1ccc(NS(=O)(=O)c2ccc(-c3coc(C)n3)cc2)cc1OC	47.8%
Cc1cc(C)n(Cc2ccc(NC(=O)c3ccc(COc4ccccc4Br)cc3)cc2)n1	46.2%
Cc1ccc(-c2cc(C(=O)N/N=C/c3ccc([N+](=O)[O-])o3)c3ccccc3n2)o1	6.6%
CCCCCCc1cc2cc(C(=O)OCC)c(=O)oc2cc1O	9.4%
COc1cc(OC)cc(C(=O)Nc2nc(-c3ccccc3)c(-c3ccccc3)o2)c1	78.7% (active)
CN1/C(=C/c2cc[n+](C)c3ccccc23)C=Cc2ccccc21	47.9%
N/C(=N\OC(=O)c1cccc2ccccc12)c1ccc(Br)cc1	-0.8%
Cc1ncoc1C(=O)NC1CCCc2c1cnn2-c1ccc(C(C)(C)C)cc1 (configuration not stated)	74.7% (active)
O=C(Nc1ccc(Cl)cn1)C1CCN(c2ncnc3c2nc2n3CCCCC2)CC1	76.4% (active)
S=C(NCCc1ccccc1)Nc1cccc2cnccc12	69.1% (active)
Cc1ccc(S(=O)(=O)/C(=C/Cl)NC(=O)c2ccccc2)cc1	11.6%

SMILES	inhibition
COc1ccc(Nc2ncnc3ccc(Br)cc23)cc1OC	64.4% (active)
CSc1ccccc1OCc1cc(C(=O)N2CCC(c3ccncc3)CC2)no1	29.9%
c1ccc2c(c1)oc1c(Nc3ccc(CN4CCOCC4)cc3)ncnc12	4.6%
CC(C)CC[n+]1ccccc1/C=C/c1ccc(N(C)C)cc1	74.3% (active)
Cc1[nH]n(-c2ccccc2)c(=O)c1/C=N/NC(=O)c1cccc([N+](=O)[O-])c1	76.8% (active)
CC(=O)N(Cc1ccc(F)cc1)C1=C(NCc2ccccc2)C(=O)c2ccccc2C1=O	91.2% (active)
O=C1/C(=C\c2cc(Cl)c(O)c(Cl)c2)SC(=S)N1Cc1ccccc1	82.7% (active)
O=C(Nc1ccc(-c2nc3ncccc3o2)cc1)c1ccc([N+](=O)[O-])o1	27.5%
O=C(Nc1nc(-c2ccc3c(c2)OCO3)cs1)c1ccncc1	34.9%
O=C1NC(=O)/C(=C/c2ccccc2OCc2ccccc2)S1	16.2%
COc1ccc(OC)c(Nc2c3c(nc4ccccc24)CCC3)c1	49.6%
Cc1ccc(Nc2nc3nonc3[nH]c2=O)cc1Cl	-23%
CN(C)S(=O)(=O)c1cccc(NC(=S)Nc2cccc3cnccc23)c1	62.5% (active)
O=C(c1ccc(S(=O)(=O)c2cccc(Cl)c2)c([N+](=O)[O-])c1)N1CCN(Cc2ccccc2)CC1	53.1% (active)
C[C@@H](C(=O)Nc1ccc2ccccc2c1)[C@@H]1C[C@@]1(C)[C@@H](NC(=O)c1cccnc1)c1ccccc1	11%
O=C(COc1ccc(Cl)cc1Cl)Nc1ccc(C(=O)Nc2ccccc2C(=O)O)cc1	53.4% (active)
COc1cccc(NC(=O)Nc2cccc(C(=O)O)c2)c1	65.7% (active)
O=C(NC(NC(=S)Nc1ccccc1)C(Cl)(Cl)Cl)c1cccc(Cl)c1 (configuration not stated)	23.1%
Cc1c(Cl)cccc1NC(=S)NNc1ncc(C(F)(F)F)cc1Cl	28.7%
